These results are taken from PubChem BioAssay AID1117319 (Southern Research Institute, 2015).

Where “and” joins values, the source holds several entries; their conditions need not be identical. Equal entries are not always repeated. The whole screen tested about 260,000 compounds, of which about 1,500 (0.58%) were called active. Not shown: some 5% with an inconclusive outcome. A selection follows. Results with a measured potency or affinity are listed apart. Values without a mark were called inactive.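 How the source made its calls: active means inhibition above a set limit at one or more doses, reproduced on every date tested; inconclusive means results disagree between test dates, or hit never tested in dose response; inactive means the rest.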

The assay addresses Virion infectivity factor (Human immunodeficiency virus type 1 group M subtype B (isolate BH10)) + Virion infectivity factor (Human immunodeficiency virus type 1 group M subtype B (isolate BRU/LAI)) + Virion infectivity factor (Human immunodeficiency virus type 1 group M subtype B (isolate PCV12)) + Virion infectivity factor (Human immunodeficiency virus type 1 group M subtype B (isolate HXB2)) + DNA dC->dU-editing enzyme APOBEC-3G (Homo sapiens) (UniProt P69720+P69721+P69722+P69723+Q9HC16). Briefly: HIV-1 Vif–A3G interaction blockers – biochemical, TR-FRET, GST-Vif 1-94, biotin-A3G peptide, dose response retest, primary screen (AID 1117319).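 Further: Vif residues 1-94 fused to GST binding biotinylated APOBEC3G peptide 110-148; 0% = full assay without inhibitor and 100% = GST in place of GST-Vif.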 Particulars: TR-FRET GST-Vif / biotin-A3G peptide binding; hits give high values. A general note: In TR-FRET formats the signal depends on donor and acceptor labels being close together.
What is called inhibition is the drop in the measured response relative to a control, in per cent. For the compound `Nc1nc(Cn2nnc(-c3ccccc3F)n2)nc(N2CCOCC2)n1`, the inhibition was -5.97%.

In the case of `COc1ccc(N=CC2=C(O)CCCC2=O)cc1`, the inhibition was 72.2%.

For `CC1(C)CC(=O)C(C=Nc2ccc(O)cc2)=C(O)C1`, the inhibition is 21.5%.

As for `COC(=O)c1cccc(COC(=O)c2ccc(N(C)C)cc2)c1`, the inhibition was -1.93%.

As for `CC1CCCCN1C(=O)CSc1nc2ccccc2[nH]1` (centres undefined), the inhibition is -5.81%.

`CCn1c(C)nc2cc(C(=O)N/N=C/c3ccccc3C)ccc21`: the inhibition was -5.98%.

For `CCN(CC)S(=O)(=O)c1cccc(C(=O)N/N=C/c2cc(OC)c(O)c(OC)c2)c1`, the inhibition was 1.27%.

Regarding `CCOc1ccccc1/C=N/NC(=O)c1cccc(S(=O)(=O)N(CC)CC)c1`, the inhibition was -6.17%.

As for `CN(C)S(=O)(=O)c1cccc(NC(=S)N/N=C/c2cc(Br)ccc2O)c1`, the inhibition is 9.46%.

With `CCn1c(C)nc2cc(C(=O)N/N=C/c3ccccc3)ccc21`, the inhibition was 4.16%.

As for `Cc1cccc(N/N=C/c2ccccc2O)c1`, the inhibition was 0.12%.

With `COc1ccc(O)c(/C=N/NC(=S)Nc2cccc(S(=O)(=O)N(C)C)c2)c1`, the inhibition is 12.6%.

For `Cc1cccc(N/N=C/c2ccncc2)c1`, the inhibition was 4.59%.

`CS/C(=N\S(=O)(=O)c1ccc(N)cc1)NS(=O)(=O)c1cccs1`: the inhibition is 4.67%.

`O=C(Nc1nnc(CCc2ccccc2)s1)c1ccco1`: the inhibition was -2.33%.

For `CSc1nnc(-c2cccc(C)c2)n1N`, the inhibition is -5.45%.

Take `CCOCCCn1c(=NC(=O)c2ccco2)c(C(=O)OCC)cc2c(=O)n3cccc(C)c3nc21`: the inhibition is 8.51%.

Turning to `O=C(NCc1ccccc1)C1=C[C@H](C2CC2)C[C@H](OCCCCO)O1`, the inhibition is -0.51%.

As for `CC1=C(C(=O)OCC2CCCO2)C(c2ccc(O)cc2)NC(=O)N1` (centres undefined), the inhibition is 10.8%.

With `CCN(C(=O)c1cc2ccccc2o1)C12CC3CC(CC(C3)C1)C2`, the inhibition was -6.34%.

Take `O=C(N/N=C/c1ccc(Br)o1)/C(=C/c1ccc([N+](=O)[O-])cc1)NC(=O)c1ccccc1`: the inhibition was 12.1%.

Take `CN(C)c1ccc(/C=C(/NC(=O)c2ccccc2)C(=O)N/N=C/c2ccc([N+](=O)[O-])c(O)c2)cc1`: the inhibition is 15.2% and -3.76%.

On to `Cc1cc(=O)oc2cc(OCC(=O)OCC(=O)Nc3ccc4ccccc4c3)ccc12`, for which the inhibition was -10.1%.

On to `Cn1nnnc1SCC(=O)N1c2ccccc2CCc2ccccc21`, for which the inhibition was 3.78%.

As to `O=C(O)c1sc(C(=O)O)c(-c2ccccc2)c1-c1ccccc1`, the inhibition is 2.28%.

With `CC(C)(Oc1ccc(-c2ccco2)cc1)C(=O)O`, the inhibition is 3.13%.

In the case of `O=S(=O)(c1ccccc1)N1N=C(c2ccc(Cl)cc2)CC1c1ccco1` (centres undefined), the inhibition is 4.42%.

As to `O=C(/C=C/c1ccccc1)Nn1cnnc1`, the inhibition is -6.05%.

Take `NC(=O)Cc1ccc(C(=O)c2ccc(F)cc2)s1`: the inhibition is -4.28%.

On to `Cc1ccccc1OCCC(=O)OCC(=O)NCCc1ccc(S(N)(=O)=O)cc1`, for which the inhibition is -1.77%.

Take `CCOc1ccccc1C(=O)NCC(=O)NCCc1ccc(S(N)(=O)=O)cc1`: the inhibition was 0.59%.

On to `COc1ccccc1C(=O)Nc1cccc(NC(C)=O)c1`, for which the inhibition is 12.4%.

As for `Cc1ccc(S(=O)(=O)N(C(=O)c2ccncc2)c2ccc3oc4c(c3c2)CCCC4)cc1[N+](=O)[O-]`, the inhibition is -4.21%.

For `Oc1ccc2oc3c(c2c1C=NCc1ccncc1)CCCC3`, the inhibition was 24.2%.

For the compound `CCOc1ccccc1C(=O)N[C@H](C(=O)Nc1ccc(OC)c(S(=O)(=O)N2CCOCC2)c1)C(C)C`, the inhibition was -13.1%.

On to `O=C1OCCC1Sc1nnc(-c2cccnc2)n1-c1ccccc1F` (centres undefined), for which the inhibition was 5.98%.

Take `CCOC(=O)N1CCN(Cc2nnc(-c3cccc(Br)c3)o2)CC1`: the inhibition was -4.74%.

Turning to `Cc1ccc2cc(C#N)c(N3CCN(C)CC3)nc2c1`, the inhibition was 3.3%.

In the case of `Cc1ccc2nc(N3CCN(C)CC3)c(C#N)cc2c1`, the inhibition was 1.03%.

As for `Cn1c(N)c(C(=O)COC(=O)/C=C/c2ccccc2F)c(=O)n(C)c1=O`, the inhibition is 0.83%.

Take `COc1cccc(C(C)=NNc2ccc([N+](=O)[O-])cc2[N+](=O)[O-])c1OC`: the inhibition is 0.32%.

As to `C/C(=N\NC(=O)c1ccc([N+](=O)[O-])cc1)c1cc2ccccc2oc1=O`, the inhibition is 13.4%.

Regarding `Cc1cc(N/N=C/c2cccc(F)c2)nc(NCc2ccccc2)n1`, the inhibition was 4.51%.

Consider `Cc1cccc(-n2c(N)cc(=O)nc2SC(C)C(=O)NC2CCCCC2)c1` (centres undefined), for which the inhibition is -1.72%.

In the case of `Nc1cc(=O)nc(SCC(=O)NC2CCCCC2)n1-c1ccccc1`, the inhibition was -0.99%.

Consider `O=[N+]([O-])c1ccc(O)c(C2=NNC(c3ccccc3F)C2)c1` (centres undefined), for which the inhibition was 13.2%.

With `O=C(N/N=C/c1cc2c(cc1Br)OCO2)c1ccccn1`, the inhibition is 7.07%.

`O=C(O)c1ccc(S(=O)(=O)N2CCCCCC2)cc1`: the inhibition was 1.58%.

Regarding `O=C(O)c1ccc(S(=O)(=O)N2CCCCCCC2)cc1`, the inhibition is 1.86%.

Turning to `CC(C)(C)c1cc(NC(=O)COC(=O)C2CC2)n(-c2ccccc2)n1`, the inhibition was -5.93%.

For the compound `COc1cc(OC)nc(NC(=O)CN2CCN(c3ccc(F)cc3)CC2)n1`, the inhibition was 4.2%.

With `CC(=O)C1=C(C)NC(=O)NC1c1cccs1` (centres undefined), the inhibition is 7.19%.

On to `CC1=C(C(=O)OC(C)C)C(c2cccs2)C(C(=O)OC(C)C)=C(C)N1`, for which the inhibition was -3.55%.

On to `COC(=O)c1ccc2c(=O)n(CC3CCCO3)c(SCC(=O)Nc3ccc(OC)cc3OC)nc2c1` (centres undefined), for which the inhibition is -7.78%.

On to `COc1ccc(C(=O)NC2CC3CCCC(C2)N3CC(C)C)cc1OC` (centres undefined), for which the inhibition is -7.52%.

Turning to `CCCN1C2CCCC1CC(NC(=O)c1cc(OC)c(OC)c(OC)c1)C2` (centres undefined), the inhibition is 9.1%.

As to `Cc1noc(C)c1CSc1ncnc2sc3c(c12)CCC3`, the inhibition is -4.14%.

For `COc1ccc(/C(N)=N/OC(=O)c2ccco2)cc1`, the inhibition is -1.36%.

On to `CCN1C(=O)c2ccccc2S(=O)c2ccc(C(=O)N3CCN(C(=O)c4ccco4)CC3)cc21` (centres undefined), for which the inhibition is 1.84%.

As to `O=C1c2ccccc2-c2c1cccc2C(=O)N1CCN(C(=O)c2ccco2)CC1`, the inhibition is 18.7%.

As for `CCOC(=O)c1c(/N=C/c2cccc([N+](=O)[O-])c2O)sc2c1CCC2`, the inhibition is 27%.

For `CCCCn1cnc2c(SCc3ccc(Br)cc3)nc(N)nc21`, the inhibition was -11.3%.

For the compound `CC(CN(C(N)=O)c1ccccc1O)C(=O)O` (centres undefined), the inhibition was 17.1%.

`CC(CC(C)C(=O)Nc1ccccc1C(C)(C)C)C(=O)O` (centres undefined): the inhibition was 5.47%.

Take `CCC1CCCCN1C(=O)COc1cc(=O)n(C)c2ccccc12` (centres undefined): the inhibition was 1.25%.

With `O=C1c2cccc(O)c2C(=O)c2c(O)cccc21`, the inhibition is 23.8%.

As to `O=C1c2cccc(NCCNCCO)c2C(=O)c2cccc(NCCNCCO)c21`, the inhibition was -16.1%.

On to `COc1cccc(NC(=O)CN(C)C(=O)c2ccc(COc3ccccc3)o2)c1`, for which the inhibition was 10.4%.

Turning to `O=C(CSc1ccc(-c2ccccc2)nn1)N1CCOCC1`, the inhibition is 8.48%.

Take `COc1cc(/C=C2/SC(=NCc3ccccc3)N(Cc3ccccc3)C2=O)ccc1O`: the inhibition was -3.52%.

With `COc1ccccc1N1CCN(C(=O)c2sc3nc(-c4ccccc4)cn3c2C)CC1`, the inhibition was -3.37%.

`Cc1c(C(=O)N2CCN(c3ccc(F)cc3)CC2)sc2nc(-c3ccccc3)cn12`: the inhibition was -5.76%.

Consider `COc1cccc(/C=N/NC(=O)C(=O)NCc2ccco2)c1O`, for which the inhibition is -4.26%.

For `CN(C)CCN=Cc1c(O)n(Cc2ccc3c(c2)OCO3)c(=O)c2ccccc12`, the inhibition was -11.8%.

Consider `C=CCSc1nc2sc3c(c2c(=O)n1CC)CCC3`, for which the inhibition was 6.31%.

For the compound `CC(Sc1nc2sc3c(c2c(=O)n1-c1ccccc1)CCCC3)C(=O)O` (centres undefined), the inhibition is 17%.

Consider `CCn1c(SCC(N)=O)nc2sc3c(c2c1=O)CCCC3`, for which the inhibition was -2.97%.

With `CCn1c(SCC(=O)O)nc2sc3c(c2c1=O)CCC3`, the inhibition is 32.7%.

With `CC1(C)CC(=O)C=C(c2n[nH]nc2C2CC2)C1`, the inhibition was 4.55%.

Take `CCN(Cc1ccccc1)C(=O)c1cc(S(=O)(=O)N2CCOCC2)ccc1N1CCCC1`: the inhibition is 3.77%.

Turning to `Cc1cc(Nc2ccc(Br)cc2)nc(-c2ccccc2O)n1`, the inhibition is -1.59%.

For the compound `CC(=NCc1cccc(Cl)c1)c1nc(-c2ccco2)oc1O`, the inhibition was 8.49%.

`O=C(c1cccc(F)c1)N1CCCC(C(=O)N2CCCC2)C1` (centres undefined): the inhibition is -3.84%.

On to `O=C(Nc1ccc(Oc2ccccc2)cc1)c1ccc(Cn2c(=O)[nH]c3ccsc3c2=O)cc1`, for which the inhibition was -6.11%.

For the compound `Cc1ccccc1NC(=O)CSc1n[nH]c(-c2ccco2)n1`, the inhibition was 9.51%.

For `Cc1cccc(C)c1NC(=O)CSc1nnc(-c2ccco2)n1N`, the inhibition was -0.27%.

Regarding `Cc1cccc(NC(=O)CSc2nnc(-c3ccco3)o2)c1C`, the inhibition is -1.43%.

Turning to `Cc1cccc(NC(=O)CSc2nnc(CNC(=O)c3ccco3)n2C)c1C`, the inhibition was -5.41%.

For the compound `Cc1ccccc1NC(=O)CSc1nnc(-c2ccco2)n1N`, the inhibition is -10.3%.

Turning to `Cc1cccc(C)c1NC(=O)CSc1nc(-c2ccco2)cc(C(F)(F)F)n1`, the inhibition was -1.99%.

Take `CN(C)c1ccc(C(CNS(=O)(=O)c2cccc([N+](=O)[O-])c2)N2CCOCC2)cc1` (centres undefined): the inhibition was -0.61%.

For `COc1ccc(CN(CC(=O)NCc2ccc(F)cc2)C(=O)c2ccco2)cc1`, the inhibition was -3.39%.

Consider `O=C(CSc1nnc(-c2cnccn2)n1Cc1ccco1)c1ccc2ccccc2c1`, for which the inhibition was 4.99%.

`CCn1cc(C(=O)NCc2ccc3c(c2)OCO3)c(=O)c2cc(S(=O)(=O)N3CCOCC3)ccc21`: the inhibition was -9.22% and 8.82%.
